Test system: BRAF

SMILES | Kinases covered
O=C(Nc1cccc(-c2nn3ncccc3c2-c2ccnc(Nc3cccnc3)n2)c1)c1c(F)cccc1F [GSK312879] | BRAF
CCCS(=O)(=O)Nc1ccc(F)c(-n2cc(-c3cncc(OC)c3)nn2)c1F [BI00865461] | BRAF
CN(C)CCN(C)C(=O)c1cc(-c2ccncc2)c(-c2ccc(Cl)c(O)c2)o1 [SB-710397] | BRAF
CN(C)CCOc1ccc(-c2nc(-c3ccc4c(c3)CC/C4=N\O)c(-c3ccncc3)[nH]2)cc1 [SB-590885] | BRAF
COC(=O)c1c(-c2ccccc2)c2cc(OC)ccc2c(=O)n1Cc1ccccc1 [TPKI-97] | BRAF

— publication PMC7826789 (International Journal of Molecular Sciences, 2021)
